Source: article PMC11006913

Tests used:
Assay in all cases: PBM; 200 nM protein, PBS
Conditions in all cases: dsDNA, one strand shown
HOXA2 [1] = target: HOXA2 (Homo sapiens, UniProt O43364 129-215, R185T)
HOXA2 [2] = target: HOXA2 (Homo sapiens, UniProt O43364 129-215, R185K)
HOXA2 [3] = target: HOXA2 (Homo sapiens, UniProt O43364 129-215, Y150S)
HOXA2 [4] = target: HOXA2 (Homo sapiens, UniProt O43364 129-215)
VAX1 [5] = target: VAX1 (Homo sapiens, UniProt Q5SQQ9 86-172)
VAX1 [6] = target: VAX1 (Homo sapiens, UniProt Q5SQQ9 86-172, T142I)
VAX1 [7] = target: VAX1 (Homo sapiens, UniProt Q5SQQ9 86-172, K157R)
HOXA4 = HOXA4 (Homo sapiens, UniProt Q00056 201-287, W262F)
HOXB9 [8] = target: HOXB9 (Homo sapiens, UniProt P17482 171-250)
HOXB9 [9] = target: HOXB9 (Homo sapiens, UniProt P17482 171-250, R186Q)
HOXB9 (Homo sapiens, UniProt P17482 171-250, R186Q), sequence (P17482 171-250 R186Q): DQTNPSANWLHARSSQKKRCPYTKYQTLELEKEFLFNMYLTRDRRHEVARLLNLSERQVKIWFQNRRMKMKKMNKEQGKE

HOXA2 (Homo sapiens, UniProt O43364 129-215, R185K), sequence (O43364 129-215 R185K): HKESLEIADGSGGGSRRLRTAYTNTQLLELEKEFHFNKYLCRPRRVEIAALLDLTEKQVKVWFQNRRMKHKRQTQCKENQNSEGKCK
HOXA2 (Homo sapiens, UniProt O43364 129-215), sequence (O43364 129-215): as the sequence (O43364 129-215 R185K) above, with K57R counted along it
HOXA2 (Homo sapiens, UniProt O43364 129-215, R185T), sequence (O43364 129-215 R185T): as the sequence (O43364 129-215 R185K) above, with K57T counted along it
HOXA2 (Homo sapiens, UniProt O43364 129-215, Y150S), sequence (O43364 129-215 Y150S): as the sequence (O43364 129-215 R185K) above, with Y22S, K57R counted along it
VAX1 (Homo sapiens, UniProt Q5SQQ9 86-172, T142I), sequence (Q5SQQ9 86-172 T142I): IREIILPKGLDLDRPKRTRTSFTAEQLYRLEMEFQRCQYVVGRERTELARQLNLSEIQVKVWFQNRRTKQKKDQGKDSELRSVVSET
VAX1 (Homo sapiens, UniProt Q5SQQ9 86-172), sequence (Q5SQQ9 86-172): as the sequence (Q5SQQ9 86-172 T142I) above, with I57T counted along it
VAX1 (Homo sapiens, UniProt Q5SQQ9 86-172, K157R), sequence (Q5SQQ9 86-172 K157R): as the sequence (Q5SQQ9 86-172 T142I) above, with I57T, K72R counted along it
HOXB9 (Homo sapiens, UniProt P17482 171-250), sequence (P17482 171-250): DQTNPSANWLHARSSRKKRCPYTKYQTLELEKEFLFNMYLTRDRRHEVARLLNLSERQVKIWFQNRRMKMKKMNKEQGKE
HOXA4, sequence (Q00056 201-287 W262F): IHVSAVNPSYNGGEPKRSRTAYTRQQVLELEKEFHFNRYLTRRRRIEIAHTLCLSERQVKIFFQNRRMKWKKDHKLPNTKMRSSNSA

GCAACCCC
binding signal (HOXA2 [1]): 7.26 upbm affinity estimate (log intensity, higher = more binding, comparable within an allelic series)
binding signal (HOXA2 [2]): 10.1 upbm affinity estimate (log intensity, higher = more binding, comparable within an allelic series)
binding signal (HOXA2 [3]): 10.4 upbm affinity estimate (log intensity, higher = more binding, comparable within an allelic series)
binding signal (HOXA2 [4]): 7.17 upbm affinity estimate (log intensity, higher = more binding, comparable within an allelic series)

CAATCACA
binding signal (HOXA2 [1]): 9.53 upbm affinity estimate (log intensity, higher = more binding, comparable within an allelic series)
binding signal (HOXA2 [2]): 11.8 upbm affinity estimate (log intensity, higher = more binding, comparable within an allelic series)
binding signal (HOXA2 [3]): 10.8 upbm affinity estimate (log intensity, higher = more binding, comparable within an allelic series)
binding signal (HOXA2 [4]): 9.4 upbm affinity estimate (log intensity, higher = more binding, comparable within an allelic series)

CCCCCACC
binding signal (HOXA2 [1]): 6.87 upbm affinity estimate (log intensity, higher = more binding, comparable within an allelic series)
binding signal (HOXA2 [2]): 9.85 upbm affinity estimate (log intensity, higher = more binding, comparable within an allelic series)
binding signal (HOXA2 [3]): 10.3 upbm affinity estimate (log intensity, higher = more binding, comparable within an allelic series)
binding signal (HOXA2 [4]): 6.86 upbm affinity estimate (log intensity, higher = more binding, comparable within an allelic series)

GCTCATTA
binding signal (HOXA2 [1]): 12.7 upbm affinity estimate (log intensity, higher = more binding, comparable within an allelic series)
binding signal (HOXA2 [2]): 13.2 upbm affinity estimate (log intensity, higher = more binding, comparable within an allelic series)
binding signal (VAX1 [5]): 13.1 upbm affinity estimate (log intensity, higher = more binding, comparable within an allelic series)
binding signal (VAX1 [6]): 12.8 upbm affinity estimate (log intensity, higher = more binding, comparable within an allelic series)
binding signal (HOXA2 [3]): 10.5 upbm affinity estimate (log intensity, higher = more binding, comparable within an allelic series)
binding signal (HOXA2 [4]): 12.5 upbm affinity estimate (log intensity, higher = more binding, comparable within an allelic series)
binding signal (VAX1 [7]): 12.7 upbm affinity estimate (log intensity, higher = more binding, comparable within an allelic series)

AGAGCCCC
binding signal (HOXA2 [1]): 7.28 upbm affinity estimate (log intensity, higher = more binding, comparable within an allelic series)
binding signal (HOXA2 [2]): 10.2 upbm affinity estimate (log intensity, higher = more binding, comparable within an allelic series)
binding signal (HOXA2 [3]): 10.3 upbm affinity estimate (log intensity, higher = more binding, comparable within an allelic series)
binding signal (HOXA2 [4]): 7.25 upbm affinity estimate (log intensity, higher = more binding, comparable within an allelic series)

AATCAGCT
binding signal (HOXA2 [1]): 10.1 upbm affinity estimate (log intensity, higher = more binding, comparable within an allelic series)
binding signal (HOXA2 [2]): 11.9 upbm affinity estimate (log intensity, higher = more binding, comparable within an allelic series)
binding signal (HOXA2 [3]): 10.7 upbm affinity estimate (log intensity, higher = more binding, comparable within an allelic series)
binding signal (HOXA2 [4]): 9.77 upbm affinity estimate (log intensity, higher = more binding, comparable within an allelic series)

TCATTAGA
binding signal (HOXA2 [1]): 12.1 upbm affinity estimate (log intensity, higher = more binding, comparable within an allelic series)
binding signal (HOXA2 [2]): 13 upbm affinity estimate (log intensity, higher = more binding, comparable within an allelic series)
binding signal (VAX1 [5]): 12.8 upbm affinity estimate (log intensity, higher = more binding, comparable within an allelic series)
binding signal (VAX1 [6]): 12.5 upbm affinity estimate (log intensity, higher = more binding, comparable within an allelic series)
binding signal (HOXA2 [3]): 10.6 upbm affinity estimate (log intensity, higher = more binding, comparable within an allelic series)
binding signal (HOXA2 [4]): 12.1 upbm affinity estimate (log intensity, higher = more binding, comparable within an allelic series)
binding signal (VAX1 [7]): 12.5 upbm affinity estimate (log intensity, higher = more binding, comparable within an allelic series)

ACCTCGCC
binding signal (HOXA2 [1]): 7.06 upbm affinity estimate (log intensity, higher = more binding, comparable within an allelic series)
binding signal (HOXA2 [2]): 10.2 upbm affinity estimate (log intensity, higher = more binding, comparable within an allelic series)
binding signal (HOXA2 [3]): 10.4 upbm affinity estimate (log intensity, higher = more binding, comparable within an allelic series)
binding signal (HOXA2 [4]): 6.93 upbm affinity estimate (log intensity, higher = more binding, comparable within an allelic series)

AGTTAACG
binding signal (HOXA2 [1]): 9.97 upbm affinity estimate (log intensity, higher = more binding, comparable within an allelic series)
binding signal (HOXA2 [2]): 12.2 upbm affinity estimate (log intensity, higher = more binding, comparable within an allelic series)
binding signal (HOXA2 [3]): 10.7 upbm affinity estimate (log intensity, higher = more binding, comparable within an allelic series)
binding signal (HOXA2 [4]): 9.96 upbm affinity estimate (log intensity, higher = more binding, comparable within an allelic series)

CGTCATTA
binding signal (HOXA2 [1]): 12.3 upbm affinity estimate (log intensity, higher = more binding, comparable within an allelic series)
binding signal (HOXA2 [2]): 13.2 upbm affinity estimate (log intensity, higher = more binding, comparable within an allelic series)
binding signal (HOXA2 [3]): 10.8 upbm affinity estimate (log intensity, higher = more binding, comparable within an allelic series)
binding signal (HOXA4): 11.4 upbm affinity estimate (log intensity, higher = more binding, comparable within an allelic series)
binding signal (HOXA2 [4]): 12.3 upbm affinity estimate (log intensity, higher = more binding, comparable within an allelic series)

CGAGAGGC
binding signal (HOXA2 [1]): 7.16 upbm affinity estimate (log intensity, higher = more binding, comparable within an allelic series)
binding signal (HOXA2 [2]): 10.3 upbm affinity estimate (log intensity, higher = more binding, comparable within an allelic series)
binding signal (HOXA2 [3]): 10.4 upbm affinity estimate (log intensity, higher = more binding, comparable within an allelic series)
binding signal (HOXA2 [4]): 7.01 upbm affinity estimate (log intensity, higher = more binding, comparable within an allelic series)

GGTAACGA
binding signal (HOXA2 [1]): 9.98 upbm affinity estimate (log intensity, higher = more binding, comparable within an allelic series)
binding signal (HOXA2 [2]): 12.2 upbm affinity estimate (log intensity, higher = more binding, comparable within an allelic series)
binding signal (HOXA2 [3]): 10.8 upbm affinity estimate (log intensity, higher = more binding, comparable within an allelic series)
binding signal (HOXA2 [4]): 10 upbm affinity estimate (log intensity, higher = more binding, comparable within an allelic series)

CATTATGG
binding signal (HOXA2 [1]): 10.5 upbm affinity estimate (log intensity, higher = more binding, comparable within an allelic series)
binding signal (HOXA2 [2]): 12.3 upbm affinity estimate (log intensity, higher = more binding, comparable within an allelic series)
binding signal (HOXA2 [3]): 10.7 upbm affinity estimate (log intensity, higher = more binding, comparable within an allelic series)
binding signal (HOXA2 [4]): 10.9 upbm affinity estimate (log intensity, higher = more binding, comparable within an allelic series)

CAGCCACG
binding signal (HOXA2 [1]): 7.22 upbm affinity estimate (log intensity, higher = more binding, comparable within an allelic series)
binding signal (HOXA2 [2]): 10.5 upbm affinity estimate (log intensity, higher = more binding, comparable within an allelic series)
binding signal (HOXA2 [3]): 10.4 upbm affinity estimate (log intensity, higher = more binding, comparable within an allelic series)
binding signal (HOXA2 [4]): 7.24 upbm affinity estimate (log intensity, higher = more binding, comparable within an allelic series)

CCTGCCAC
binding signal (HOXA2 [1]): 7.29 upbm affinity estimate (log intensity, higher = more binding, comparable within an allelic series)
binding signal (HOXA2 [2]): 10.3 upbm affinity estimate (log intensity, higher = more binding, comparable within an allelic series)
binding signal (HOXA2 [3]): 10.6 upbm affinity estimate (log intensity, higher = more binding, comparable within an allelic series)
binding signal (HOXA2 [4]): 7.12 upbm affinity estimate (log intensity, higher = more binding, comparable within an allelic series)

AACCTAAT
binding signal (HOXA2 [1]): 10.5 upbm affinity estimate (log intensity, higher = more binding, comparable within an allelic series)
binding signal (HOXA2 [2]): 12.1 upbm affinity estimate (log intensity, higher = more binding, comparable within an allelic series)
binding signal (HOXA2 [3]): 10.6 upbm affinity estimate (log intensity, higher = more binding, comparable within an allelic series)
binding signal (HOXA2 [4]): 10.3 upbm affinity estimate (log intensity, higher = more binding, comparable within an allelic series)

AAACTTAA
binding signal (HOXA2 [1]): 8.91 upbm affinity estimate (log intensity, higher = more binding, comparable within an allelic series)
binding signal (HOXA2 [4]): 8.97 upbm affinity estimate (log intensity, higher = more binding, comparable within an allelic series)

AACAAATA
binding signal (HOXB9 [8]): 10.1 upbm affinity estimate (log intensity, higher = more binding, comparable within an allelic series)
binding signal (HOXB9 [9]): 9.97 upbm affinity estimate (log intensity, higher = more binding, comparable within an allelic series)

AACTAAAA
binding signal (HOXA2 [1]): 8.87 upbm affinity estimate (log intensity, higher = more binding, comparable within an allelic series)
binding signal (HOXA2 [3]): 10.6 upbm affinity estimate (log intensity, higher = more binding, comparable within an allelic series)
binding signal (HOXA2 [4]): 8.87 upbm affinity estimate (log intensity, higher = more binding, comparable within an allelic series)
